# Screen size: about 320,000 compounds; about 2,100 (0.66%) were called active. Inconclusive results (about 53%) are left out. Calls come from the whole dose curve; as a rule, active = well fitted inhibition curve with a large enough effect in the signal ratio, with a control signal flat (not every such curve was filed as active); inconclusive = small, poorly fitted or top-dose-only effect, or effect the other way, or a change in a side signal; inactive = flat fitted curve, though single readings scatter; the % refers to the signal ratio. The list comes from a sample in which actives are over-represented; it also holds similar structures and randomly drawn compounds.
# Experiment: qHTS Assay for Lipid Storage Modulators in Drosophila S3 Cells;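 for cell number change: cells counted by Cell Tracker Red CMTPX staining in the red channel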; for lipid storage change, negative = inhibition: % is set by controls: 0 for no effect and ±100 for the full control effect
# Details: BODIPY lipid droplet fluorescence, 18-24 h, cells fed with added oleic acid; cell number change: measured here: cell count max response; series mostly up to 46.1 µM; lipid storage change, negative = inhibition: at the top concentration
# In short: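 Drosophila S3 cells loaded with oleic acid (400 uM, as added) and compounds at several concentrations; lipid droplets imaged by 488-nm laser-scanning cytometry, 500–530 nm intensity and object ratio to cell channel. Percent activity normalized to 20 uM Triacsin C.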
# Potency is the fitted concentration of half-maximal effect.
Structure (SMILES),"lipid storage change, negative = inhibition",cell number change,Potency,outcome
CCOC(=O)N1CCN(CC(O)COc2c(C)cc(C)cc2C)CC1 (centres undefined),7.41% (inactive),5%,,
Cc1ccc(NC(=O)c2cccs2)cc1[N+](=O)[O-],6.94% (inactive),-1.31%,,
O=C(NCc1ccccn1)C1CCN(S(=O)(=O)c2cnc[nH]2)CC1,-1.49% (inactive),-2.16%,,
Cc1c2ccccc2nc2c(F)c(NC(C)C)c(F)c(F)c12,,-3.77%,20.6 µM (active),
CCN1CCN(C(=S)c2ccc(Br)cc2)CC1,-3.85% (inactive),-1.28%,,
C=CCSc1nc(=O)n2ccccc2n1,,,,inactive
O=[N+]([O-])/C=C/c1cn(Cc2ccc(F)cc2)c2ccccc12,,-17.9%,20.6 µM (active),
CC(C)(C)C1CCC(=O)N(CCSc2ccccc2)CC1 (centres undefined),,-4.53%,6.51 µM (active),
CCCCc1ccc(NC(=O)CSc2nc(=O)n(CCCN3CCOCC3)c3c2CCC3)cc1,-5.03% (inactive),12.5%,,
C=C(C)C1CC=C(C)/C(=N\NC(=O)CCC(=O)Nc2ccc(C)c(C)c2)C1 (centres undefined),-0.891% (inactive),1.45%,,
CC1Sc2ccc(S(=O)(=O)NCCc3ccc(S(N)(=O)=O)cc3)cc2NC1=O (centres undefined),,-0.885%,2.59 µM (active),
Fc1ccc(NC(=S)N2CCc3ccccc32)cc1,,-10.9%,16.4 µM (active),
CN(C(=O)CCn1c(=S)oc2ccccc21)c1ccc(F)cc1,7.47% (inactive),7.52%,,
COc1cccc(C(=O)NC23CC4CC(CC(C4)C2)C3)c1,15.8% (inactive),26.5%,,
O=C(CN1CCN(S(=O)(=O)c2ccccc2)CC1)Nc1ccccc1C(=O)c1ccccc1,1.48% (inactive),4.18%,,
COc1ccc(OC[C@@H](O)CNC(=O)c2cccc3c2C(=O)c2ccc(Cl)cc2S3(=O)=O)cc1,6.63% (inactive),6.27%,,
CC12CCC(=O)N1C(C(=O)OCC(=O)Nc1cccc(S(=O)(=O)N3CCCCCC3)c1)CS2 (centres undefined),8.73% (inactive),,,
CCCCCCSc1cccc(-c2nc3cc(C)ccn3c2NC2CCCCC2)c1,-7.42% (inactive),-11.8%,,
CC(C)(C)c1ccc(C(=O)N/N=C2\C3CN4CCN(C3)CC2(c2ccccc2)C4)cc1,23.5% (inactive),8.22%,,
CCCOc1ccccc1/C=C1\SC(N)=NC1=O,,13.8%,,inactive
CC12CC(c3ccccc3O1)C(C(=O)NCc1ccccc1)C(=O)N2 (centres undefined),,13.7%,29.1 µM (active),
CCOc1ccc(NC(=O)CCN2CCCCC2)cc1,-2.95% (inactive),9.23%,,
O=C(Cc1ccccc1)NNC(=O)c1ccc(NC(=O)c2ccccc2)cc1,,27.8%,,inactive
O=C1/C(=C/c2ccsc2)N2CCC1CC2,-0.371% (inactive),-5.13%,,

Structure (SMILES),"lipid storage change, negative = inhibition",cell number change,Potency,outcome
COc1ccc2c(c1)c(CC(=O)O)c(C)n2C(=O)c1ccc(Cl)cc1,-2.62% (inactive),3.94%,,
COc1ccccc1C(=O)Nc1sc2c(c1C(N)=O)CCCC2,,-22.3%,,inactive
O=C(CCN1CCCCCC1)Nc1ccc(F)cc1,-0.0849% (inactive),-3.75%,,
Cc1cc(NC(=O)CCC(=O)N(CC(=O)NCC2CCCO2)c2ccccc2C)no1 (centres undefined),6.36% (inactive),5.33%,,
CN(C)S(=O)(=O)c1ccc(N2CCCC2)c(C(=O)Nc2ccc(C(N)=O)cc2)c1,16.1% (inactive),,,
O=C(NCCO)C1(c2ccc(Cl)cc2)CCCC1,,-14.3%,20.6 µM (active),
Cc1cc(NC(=O)c2ccc([N+](=O)[O-])cc2)no1,,-11.8%,0.58 µM (active),
COc1ccc(NC(=O)Nc2ccc(OC)cc2)cc1,,-101%,,inactive
Cc1cccc(NC(=S)NC2CCCC2)c1,17.3% (inactive),10.6%,,
Cc1ccc(NC(=S)N/C(=N/S(=O)(=O)c2ccccc2)c2ccccc2)cc1,,,,inactive
Cc1ccc(CSc2nsc(C)c2C#N)cc1,16.1% (inactive),8.89%,,
Cc1ncoc1C(=O)Nc1cccc(Cl)c1C,,,,inactive
O=C(NC1CCCC1)C(c1ccccc1)N(Cc1cccnc1)C(=O)Cc1cccs1 (centres undefined),17.7% (inactive),-1.03%,,
CNc1snc(C)c1C(=O)OCC(=O)N(C)Cc1ccccc1,,-17.1%,14.6 µM (active),
O=C(O)C1CCC(=O)N1Cc1ccccc1Cl (centres undefined),-7.87% (inactive),-9.84%,,
CCOc1ccc(CCNC(=O)c2ccc(=O)[nH]c2)cc1OCC,2.9% (inactive),0.381%,,
C/C(=N\NC(=O)CCc1ccc(S(=O)(=O)N2CCOCC2)cc1)c1ccccc1Cl,-11% (inactive),15.6%,,
Cc1ccc(OCCSc2ncnc3sc(C)c(C)c23)cc1C,9.62% (inactive),-4.8%,,
CCOc1ccc(C2C(C(=O)c3cccs3)=C(O)C(=O)N2CCN2CCOCC2)cc1 (centres undefined),-0.573% (inactive),7.61%,,
CC1CCc2sc(C(=O)NNC(=S)NCC3CCCO3)cc2C1 (centres undefined),7.7% (inactive),20%,,
Cc1ccc(NS(=O)(=O)c2ccc(NC(=O)C3CCCO3)cc2)cc1 (centres undefined),-28% (inactive),-28.7%,,
O=C(NC1CCCCC1)c1cccnc1C(=O)O,-6.71% (inactive),-11.4%,,
COCCCn1c(C)nnc1-c1cnn(-c2ccccc2)c1N,10.4% (inactive),22.6%,,

# — PubChem BioAssay AID2685 (National Center for Advancing Translational Sciences (NCATS), 2010)
